CHX counter – Cycloheximide Counterscreen for Small Molecule Inhibitors of Shiga Toxin; cell reporter, cycloheximide protein synthesis inhibition counterscreen; max response, %; 300,000 compounds, 12% hits; AID 2314, 2010; in the data active means max response mostly above about 13%, no sharp cut-off; inactive means mostly below about 14%; further: read at 38.3 µM for the half of the compounds with a filed dose; 0% is about no effect
Shiga inhibitor – A qHTS for Small Molecule Inhibitors of Shiga Toxin. AID 2315, 2010. 290,000 compounds, 9.2% hits. Vero cells, Shiga toxin protein synthesis inhibition reporter. inhibition, % at 38.7 µM; in the data active means inhibition mostly above about 28%, no sharp cut-off; inactive means mostly below about 43%; further: 0% is about no effect
TbPYK inhibitor – qHTS of Trypanosoma Brucei Inhibitors; TbPYK enzyme, Kinase-Glo Plus ATP luminescence, 45 min; AID 624173, 2012; pyruvate kinase (Trypanosoma brucei), Q57TT1; 410,000 compounds, 0.12% hits; Potency, µM (doses to about 76.8 µM), for the others: at the highest dose activity, negative = inhibition, actives largely listed as inhibitors; further: potency means the concentration at half of the fitted maximal effect; on the % scale 0 is the no-effect control and ±100 the full control effect; nearly all actives have a fitted effect of over 50% in size
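Luminescence from Kinase-Glo Plus, added after a 45-minute room-temperature reaction, served as the end-point read-out. The enzyme and substrate were preincubated with compound before ADP (130 uM final) initiated turnover. Concentration-effect curves came from normalized qHTS data.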
RE007 growth inh – qHTS Assay for Inhibitors of the HIV-1 protein Vpr; S. pombe RE007 Vpr strain, BacTiter-Glo ATP luminescence, 24 h; Potency, µM (doses to about 92.2 µM), without a hit: at the highest dose activity change, negative = less growth, usual class: inhibitors; 360,000 compounds, 0.21% hits; active means well fitted falling curve with a large enough effect; inconclusive means small, poorly fitted or top-dose-only effect; inactive means no such curve, though single readings can be large or run the other way; further: potency means the concentration at half of the fitted maximal effect; on the % scale 0 is the no-effect control and ±100 the full control effect; nearly all actives have a fitted effect of over 50% in size
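Fission yeast strain RE007, carrying one chromosomally integrated HIV-1 vpr copy, was seeded at OD 0.01 in PMG+AL medium with 23 nL pinned compound. After 24 h at 30 °C and 99% humidity, viability was read by BacTiter-Glo luminescence.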
Giardia FBPA inh – qHTS Assay for Inhibitors of Fructose-1,6-bisphosphate Aldolase from Giardia Lamblia. AID 2451, 2010. Potency, µM (titrated, usually from 59.6 µM), without a hit: at the top dose activity, negative = inhibition, actives largely listed as inhibitors. 290,000 compounds, 0.71% hits. purified Giardia FBPA; further: potency means the concentration at half of the fitted maximal effect; on the % scale 0 is the no-effect control and ±100 the full control effect; nearly all actives have a fitted effect of over 55% in size
Target sequence (A8B2U2 whole entry, looked up): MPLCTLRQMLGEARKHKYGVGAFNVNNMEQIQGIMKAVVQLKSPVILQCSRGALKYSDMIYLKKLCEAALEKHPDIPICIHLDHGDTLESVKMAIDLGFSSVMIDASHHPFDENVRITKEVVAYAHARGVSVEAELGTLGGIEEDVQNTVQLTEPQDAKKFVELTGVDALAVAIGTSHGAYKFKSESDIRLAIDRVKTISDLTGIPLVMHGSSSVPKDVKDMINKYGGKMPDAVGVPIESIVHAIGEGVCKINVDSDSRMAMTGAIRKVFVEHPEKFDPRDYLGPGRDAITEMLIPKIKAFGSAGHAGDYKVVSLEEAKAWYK
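Giardia FBPA (40 nM reagent) was preincubated 10 min at RT with compound (up to 57.5 uM final), then substrate plus GAPDH/TPI/NAD/arsenate coupling system with diaphorase/resazurin was added; resorufin fluorescence (525/598 nm) was read after 20 min.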
LmPK inhibitor – qHTS Assay for Inhibitors of Leishmania Mexicana Pyruvate Kinase (LmPK). Q27686. purified LmPK, Kinase-Glo ATP luminescence, 1 h. Potency, µM (series often up to 57.5 µM), without a hit: top-dose activity change, negative = inhibition, most hits filed as inhibitors. 290,000 compounds, 0.37% hits. AID 1721, 2009; further: potency means the concentration at half of the fitted maximal effect; on the % scale 0 is the no-effect control and ±100 the full control effect
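qHTS format; LmPK 0.1 nM; substrates PEP 0.5 mM and ADP 0.1 mM. One-hour room-temperature incubation, then coupled luciferase luminescence; 0.5 nM enzyme wells mark activation.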
The depositor's hits bear a star; ? = inconclusive; . = no result shown; + = active, no number; [ ] = dose if it differs, or a comment. Only a selection was taken, and hits are over-represented in it overall. Unless noted, the call rests on the fitted dose curve; in most records, active means well fitted curve in the direction sought with a large enough effect; inconclusive means small, poorly fitted or top-dose-only effect, or another doubt; inactive means no such curve, though single readings can be large; an effect the other way counts as inactive or inconclusive.

SMILES | CHX counter | Shiga inhibitor | TbPYK inhibitor | RE007 growth inh | Giardia FBPA inh | LmPK inhibitor
CCOc1ccc(NC(=S)NC(=O)c2c(Cl)c(C)nn2C)c([N+](=O)[O-])c1 | 0.9 | 3.4 | 4.3% | 0.6% | ? | 0.3%
Cc1ccc(-c2cn3c(n2)sc2cc(C(=O)NC4CCCCCC4)ccc23)c(C)c1 | . | . | -2.9% | . | . | .
O=C(CSCc1ccc(Cl)cc1)c1ccco1 | 20.7* | 73.3 | . | . | -5.6% | -4.4%
N=Cc1c(O)n(-c2ccc(C34CC5CC(CC(C5)C3)C4)cc2)c(=O)[nH]c1=O | 47.9* | 27.0* | -2.9% | 25.1% | -8.7% | 6.1%
O=C(CCOc1ccccc1)N1CCN(c2ccc(O)cc2)CC1 | 46.7* | 62.9* | 2.4% | 18.3% | -12.5% | -14.8%
C/C(CC(=O)NC12CC3CC(CC(C3)C1)C2)=N\NC(=O)Cc1cccs1 | 11.6 | 13.3 | -4.3% | . | -1.4% | 2.3%
Cc1c(C)n(Cc2ccccc2)c2ncnc(NCCN(C)C)c12 | -2.7 | -2.3 | 0.5% | . | -2.5% | -4.2%
COC(=O)c1ccc(NC(=O)CSc2nnnn2C2CCCCC2)cc1 | 3.7 | -1.6 | -1.0% | 5.8% | 6.9% | 0.3%
CS(=O)(=O)n1nc(OC(=O)c2cccc3ccccc23)cc1N | 63.1* | 72.1* | -11.6% | 1.7% | -3.5% | 7.2%
O=C(NCc1ccccc1)c1cccc(COc2ccccc2Cl)c1 | 61.1* | 120.4* | 5.5% | -2.4% | -1.1% | 3.2%
O=C(NCCOCCOCCNC(=O)c1cccnc1)c1cccnc1 | 16.7* | 37.5 | 9.7% | 26.1% | 1.1% | -0.2%
FC(F)(F)c1nnc2c(Sc3ccc(Cl)cc3)nc3ccccc3n12 | -7.1 | 26.5 | -15.7% | -9.2% | 1.0% | 3.0%
O=C(Nc1cc(Cl)ccc1N1CCOCC1)c1ccc2c(c1)OCCO2 | 0.7 | 3.8 | -2.7% | -12.2% | -9.8% | 6.0%
COc1cc(Cl)ccc1NC(=O)COc1ccccc1C(=O)N1CCN(c2ccc(O)cc2)CC1 | -3.7 | 29.0 | ? | -0.4% | ? | -3.7%
CCCNC(=O)C1(C)CCN(Cc2ccc(OC)c3ccccc23)C1 (stereo not drawn) | . | . | 0.9% | -7.0% | . | .
C/C(=N\NC(=O)c1cccnc1)c1ccc(C)c([N+](=O)[O-])c1 | 10.7 | 13.3 | -2.6% | -17.6% | -0.1% | -2.5%
Cc1ccccc1-c1cc2nc(OCC3CCCO3)n(C)c(=O)c2s1 (stereo not drawn) | . | . | 5.3% | 2.2% | . | .
O=C(O)c1cc(N/N=C/c2c[nH]c3ccccc23)ccc1Cl | 58.1* | + | -5.0% | -8.8% | -7.8% | 0.6%
Cc1cccc(-c2nc(=S)c3c(o2)CCCC3)c1 | 48.5* | 129.5* | -3.0% | -16.7% | ? | -11.4%
COc1cc(Cl)ccc1OCc1cc(C(=O)N2CCCCCC2)no1 | 32.2* | 74.3* | -9.7% | -8.0% | . | -10.8%
COc1ccc(-c2nnn(Cc3ccccc3)n2)cc1OC | 10.6* | . | 1.7% | -14.6% | 0.4% | 3.4%
CCC(=O)Nc1ccc(/C(C)=N/NC(=O)c2c(Br)c(C)nn2C)cc1 | -1.6 | 14.6 | 1.7% | -3.1% | 3.9% | -9.3%
CNc1cc([N+](=O)[O-])ccc1N/C=C/C(=O)c1cccs1 | 32.6* | 107.3* | 0.9% | -0.2% | -4.9% | -1.7%
COc1ccc(C(=O)Nc2nnc(-c3cccs3)s2)cc1 | 43.1* | 60.3* | -6.5% | -17.5% | 7.2% | -6.7%
CCSc1nnc2c(n1)OC(c1ccc(C)s1)Nc1ccccc1-2 (stereo not drawn) | . | . | -1.9% | . | . | .
SMILES | CHX counter | Shiga inhibitor | TbPYK inhibitor | RE007 growth inh | Giardia FBPA inh | LmPK inhibitor
CCN1C(=O)N(C)[C@@H](c2ccccc2)C(C(=O)OC)=C1C | 20.8* | 2.3 | -4.5% | 7.7% | 13.5%[12.9 µM] | -6.4%[11.5 µM]
CC(=O)OCc1nc2sc3c(c2c(=O)[nH]1)CCCC3 | -1.0 | 11.6 | 2.0% | ? | 1.7% | 0.1%
Cc1ccc(C)c(C(=O)CCC(=O)N2CCN(c3ncccn3)CC2)c1 | 35.6* | 37.8* | 12.1% | 12.2% | 1.2% | -3.3%
CCOC(=O)c1nc(N2CCN(c3ccc(F)cc3)CC2)c2c(C)noc2n1 | . | . | -0.3% | . | . | .
CN(C)CCNc1ccc2ncn3c4ccc(O)cc4c(=O)c1c23 | . | . | 4.0% | -2.6% | . | .
O=C(NNC(=O)c1ccc(O)cc1O)c1ccc(Cl)cc1 | 7.3 | 43.1 | -11.6% | 19.5% | ? | 4.0%
O=C(CSc1nnnn1C1CCCC1)N1CCOCC1 | 36.2* | 39.3 | -7.2% | 5.9% | 1.8% | 0.2%
COc1ccc(Cl)cc1NC(=O)C(C)n1nnc2sc3c(c2c1=O)CCCC3 (stereo not drawn) | . | . | -6.4% | . | . | .
C/C(CC(=O)Nc1cc(C)ccn1)=N\NC(=O)c1cccc(C)c1 | 12.4 | 41.7 | 0.0% | -7.9% | -15.3% | -5.2%
